In ChEMBL document CHEMBL3988442, “University of Dundee, Small-Polar-MMV Screening Library” (2021):
For some assays here: Potency and affinity values are given separately.

Legend:
Design in all cases: scale not given: direction of the effect not stated beside the values
[1] = molecular target: Protein translocase subunit SecA (Escherichia coli (strain K12)) (UniProt P10408); assay: Assay to Identify E. coli SecA ATPase Inhibitors; type: functional; conditions: 30 µM
[2] = molecular target: T1, Ubiquitin-activating enzyme e1, putative (Leishmania donovani (strain BPK282A1)) (UniProt E9BSI1); assay: Leishmania donovani Ubiquitin Activating Enzyme (LdE1); type: functional; conditions: 30 µM
T1 sequence (whole entry): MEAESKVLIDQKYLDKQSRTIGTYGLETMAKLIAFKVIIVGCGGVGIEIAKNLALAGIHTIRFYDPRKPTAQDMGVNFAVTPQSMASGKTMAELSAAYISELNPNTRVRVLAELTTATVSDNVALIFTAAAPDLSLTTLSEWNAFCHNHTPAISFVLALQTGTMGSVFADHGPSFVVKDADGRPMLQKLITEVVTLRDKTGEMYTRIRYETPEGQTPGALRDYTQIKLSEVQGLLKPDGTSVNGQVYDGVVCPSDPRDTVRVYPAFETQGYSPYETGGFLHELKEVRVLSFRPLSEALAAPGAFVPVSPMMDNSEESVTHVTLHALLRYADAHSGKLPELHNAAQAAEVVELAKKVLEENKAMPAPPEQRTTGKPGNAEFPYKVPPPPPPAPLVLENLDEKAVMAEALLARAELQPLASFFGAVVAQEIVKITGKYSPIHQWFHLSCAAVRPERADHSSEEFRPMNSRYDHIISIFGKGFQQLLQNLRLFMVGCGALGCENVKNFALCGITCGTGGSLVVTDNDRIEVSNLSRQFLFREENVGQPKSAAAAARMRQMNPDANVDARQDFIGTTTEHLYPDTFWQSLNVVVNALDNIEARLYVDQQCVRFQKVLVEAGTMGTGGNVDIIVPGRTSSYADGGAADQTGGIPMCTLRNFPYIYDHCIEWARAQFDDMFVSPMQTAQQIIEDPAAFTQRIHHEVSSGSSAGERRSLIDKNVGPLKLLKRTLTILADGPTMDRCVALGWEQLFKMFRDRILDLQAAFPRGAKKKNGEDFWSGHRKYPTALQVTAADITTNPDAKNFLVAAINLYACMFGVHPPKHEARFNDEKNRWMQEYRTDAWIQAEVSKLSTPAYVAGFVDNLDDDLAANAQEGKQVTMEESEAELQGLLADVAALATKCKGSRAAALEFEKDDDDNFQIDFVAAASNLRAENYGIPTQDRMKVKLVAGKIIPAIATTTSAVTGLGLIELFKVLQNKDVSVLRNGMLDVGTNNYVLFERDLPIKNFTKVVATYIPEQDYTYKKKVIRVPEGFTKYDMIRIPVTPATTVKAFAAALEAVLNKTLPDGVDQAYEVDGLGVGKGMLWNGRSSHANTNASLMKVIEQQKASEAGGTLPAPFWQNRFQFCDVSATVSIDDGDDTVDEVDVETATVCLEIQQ

[3] = molecular target: AMP-activated protein kinase, AMPK (Homo sapiens) (UniProt P54646+O43741+P54619+Q9UGJ0+Q9Y478+Q13131+Q9UGI9); assay: AMP-dependent Kinase enzyme assay. An in vitro enzyme assay that detects ADP turnover that is directly proportional to AMPK activity. This uses naive AMPK that is activated during the assay with MK-8722; type: functional; conditions: 30 µM
[4] = molecular target: Sialic acid-binding Ig-like lectin 9 (Homo sapiens) (UniProt Q9Y336); assay: Hs-Siglec9 ALPHAscreen SOP 20170721; conditions: 10 µM
Trypanosoma cruzi = assay: Trypanosoma cruzi phosphomannomutase and mannose-1-phosphate guanylyltransferase assay; type: functional; conditions: 10 µM
[5] = molecular target: T2, Arginase-2, mitochondrial (Homo sapiens) (UniProt P78540); assay: in vitro enzyme assay to detect the production of urea directly proportional to the activity of Arginase II; type: functional; conditions: 33.3 µM; also: in the data most compounds retested in dose-response had high values
T2 sequence (whole entry): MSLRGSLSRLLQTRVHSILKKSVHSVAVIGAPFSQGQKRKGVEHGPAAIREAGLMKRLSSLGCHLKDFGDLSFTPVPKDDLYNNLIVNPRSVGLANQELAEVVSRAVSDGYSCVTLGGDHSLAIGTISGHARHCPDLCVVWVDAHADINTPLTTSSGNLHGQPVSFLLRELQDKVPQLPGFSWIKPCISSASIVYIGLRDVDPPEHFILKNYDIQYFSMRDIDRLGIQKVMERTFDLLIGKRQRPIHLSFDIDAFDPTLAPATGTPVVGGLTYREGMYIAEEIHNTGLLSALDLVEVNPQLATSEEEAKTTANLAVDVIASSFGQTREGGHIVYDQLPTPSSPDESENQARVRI

[6] = molecular target: T3, Proteasome subunit beta (Trypanosoma cruzi) (UniProt O96673); assay: Trypanosoma cruzi proteasome chymotrypsin-like activity (TcProtChymo) assay.; also: in the data most compounds retested in dose-response had high values; type: functional; conditions: 9.37 µM
T3 sequence (whole entry): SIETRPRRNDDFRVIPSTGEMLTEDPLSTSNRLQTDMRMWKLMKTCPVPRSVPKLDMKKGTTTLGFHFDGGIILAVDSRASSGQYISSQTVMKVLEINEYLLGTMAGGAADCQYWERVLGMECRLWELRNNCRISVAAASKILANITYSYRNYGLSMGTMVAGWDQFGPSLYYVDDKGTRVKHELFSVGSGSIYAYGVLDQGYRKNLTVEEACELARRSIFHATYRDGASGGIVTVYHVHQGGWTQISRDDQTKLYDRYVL

Homo sapiens = species: Homo sapiens; assay: To identify inhibition of the IFN signalling (Jak-Stat) pathway via expression of an eGFP reporter gene under the control of an IFN-stimulated response element (ISRE) containing MxA promoter.; type: functional; conditions: 30 µM
[7] = molecular target: T4, Tyrosyl-tRNA synthetase, putative (Trypanosoma cruzi (strain CL Brener)) (UniProt Q4DSP6); assay: Trypanosoma cruzi tyrosyl tRNA synthetase (TcYRS) _High Tyrosine SOP; type: functional; conditions: 30 µM; also: in the data most compounds retested in dose-response had high values
T4 sequence (whole entry): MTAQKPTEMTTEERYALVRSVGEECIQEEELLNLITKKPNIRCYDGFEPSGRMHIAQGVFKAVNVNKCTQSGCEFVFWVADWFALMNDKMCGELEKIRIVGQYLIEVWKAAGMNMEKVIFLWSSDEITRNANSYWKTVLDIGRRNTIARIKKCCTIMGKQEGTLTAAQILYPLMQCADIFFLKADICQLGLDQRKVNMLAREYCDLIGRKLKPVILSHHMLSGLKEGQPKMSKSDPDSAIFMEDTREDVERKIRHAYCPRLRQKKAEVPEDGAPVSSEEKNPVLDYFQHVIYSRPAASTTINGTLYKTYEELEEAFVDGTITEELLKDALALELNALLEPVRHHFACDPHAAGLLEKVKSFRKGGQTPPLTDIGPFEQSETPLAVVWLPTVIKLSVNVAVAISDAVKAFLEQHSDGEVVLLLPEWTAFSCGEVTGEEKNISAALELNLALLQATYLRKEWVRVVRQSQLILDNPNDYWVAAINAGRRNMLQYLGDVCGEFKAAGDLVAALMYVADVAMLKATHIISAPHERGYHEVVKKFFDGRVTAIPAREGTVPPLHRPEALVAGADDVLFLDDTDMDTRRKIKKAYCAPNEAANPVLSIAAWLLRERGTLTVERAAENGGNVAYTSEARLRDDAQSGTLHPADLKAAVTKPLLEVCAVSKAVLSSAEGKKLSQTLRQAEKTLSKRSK

[8] = molecular target: T4, Tyrosyl-tRNA synthetase, putative (Trypanosoma cruzi (strain CL Brener)); assay: Trypanosoma cruzi tyrosyl tRNA synthetase (TcYRS) SOP; type: functional; conditions: 30 µM
[9] = molecular target: Chromo domain-containing protein 1 (Saccharomyces cerevisiae (strain ATCC 204508 / S288c) (Baker's yeast)) (UniProt P32657); assay: ScCHD-1 Enzyme Inhibition Assay; type: functional; conditions: 30 µM; also: in the data most compounds retested in dose-response had high values
Sequence of Chromo domain-containing protein 1 (Saccharomyces cerevisiae (strain ATCC 204508 / S288c) (Baker's yeast)) (P32657 whole entry, the tested form may be a part): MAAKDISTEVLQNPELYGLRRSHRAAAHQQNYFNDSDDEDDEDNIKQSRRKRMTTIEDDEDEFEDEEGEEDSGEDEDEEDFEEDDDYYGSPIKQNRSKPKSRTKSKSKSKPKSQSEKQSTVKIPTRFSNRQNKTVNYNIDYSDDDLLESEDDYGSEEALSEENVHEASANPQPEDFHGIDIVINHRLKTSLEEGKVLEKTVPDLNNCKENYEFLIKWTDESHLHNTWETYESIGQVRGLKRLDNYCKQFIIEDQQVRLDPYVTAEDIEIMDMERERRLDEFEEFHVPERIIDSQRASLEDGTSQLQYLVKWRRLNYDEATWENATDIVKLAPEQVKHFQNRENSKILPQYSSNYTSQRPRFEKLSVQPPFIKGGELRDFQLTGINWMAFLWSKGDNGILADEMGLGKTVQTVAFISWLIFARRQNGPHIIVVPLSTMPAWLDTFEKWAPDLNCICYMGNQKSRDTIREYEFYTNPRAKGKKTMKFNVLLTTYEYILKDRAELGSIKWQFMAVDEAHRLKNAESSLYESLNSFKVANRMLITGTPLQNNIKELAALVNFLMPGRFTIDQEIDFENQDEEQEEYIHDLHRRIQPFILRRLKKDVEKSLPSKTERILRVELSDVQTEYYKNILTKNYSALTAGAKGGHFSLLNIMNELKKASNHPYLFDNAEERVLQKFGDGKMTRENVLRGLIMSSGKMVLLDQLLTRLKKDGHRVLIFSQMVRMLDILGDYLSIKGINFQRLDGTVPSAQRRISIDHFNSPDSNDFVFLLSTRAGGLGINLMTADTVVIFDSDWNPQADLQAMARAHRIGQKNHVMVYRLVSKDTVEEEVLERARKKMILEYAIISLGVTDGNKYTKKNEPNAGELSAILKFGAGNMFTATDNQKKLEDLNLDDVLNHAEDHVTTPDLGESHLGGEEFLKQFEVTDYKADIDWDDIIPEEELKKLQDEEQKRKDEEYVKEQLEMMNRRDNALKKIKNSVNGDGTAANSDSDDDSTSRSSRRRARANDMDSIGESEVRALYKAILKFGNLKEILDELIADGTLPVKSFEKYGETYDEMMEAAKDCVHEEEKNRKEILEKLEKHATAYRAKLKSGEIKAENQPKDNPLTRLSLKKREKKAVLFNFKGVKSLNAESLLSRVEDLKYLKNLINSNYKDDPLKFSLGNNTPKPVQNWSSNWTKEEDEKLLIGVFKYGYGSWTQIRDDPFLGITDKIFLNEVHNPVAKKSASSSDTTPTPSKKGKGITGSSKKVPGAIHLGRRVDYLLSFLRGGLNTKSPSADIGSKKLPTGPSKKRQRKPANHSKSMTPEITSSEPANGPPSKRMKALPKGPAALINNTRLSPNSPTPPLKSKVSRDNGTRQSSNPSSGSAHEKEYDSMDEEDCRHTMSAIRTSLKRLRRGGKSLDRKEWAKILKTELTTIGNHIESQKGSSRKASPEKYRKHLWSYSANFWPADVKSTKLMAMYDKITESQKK

Sequence of Protein translocase subunit SecA (Escherichia coli (strain K12)) (P10408 whole entry): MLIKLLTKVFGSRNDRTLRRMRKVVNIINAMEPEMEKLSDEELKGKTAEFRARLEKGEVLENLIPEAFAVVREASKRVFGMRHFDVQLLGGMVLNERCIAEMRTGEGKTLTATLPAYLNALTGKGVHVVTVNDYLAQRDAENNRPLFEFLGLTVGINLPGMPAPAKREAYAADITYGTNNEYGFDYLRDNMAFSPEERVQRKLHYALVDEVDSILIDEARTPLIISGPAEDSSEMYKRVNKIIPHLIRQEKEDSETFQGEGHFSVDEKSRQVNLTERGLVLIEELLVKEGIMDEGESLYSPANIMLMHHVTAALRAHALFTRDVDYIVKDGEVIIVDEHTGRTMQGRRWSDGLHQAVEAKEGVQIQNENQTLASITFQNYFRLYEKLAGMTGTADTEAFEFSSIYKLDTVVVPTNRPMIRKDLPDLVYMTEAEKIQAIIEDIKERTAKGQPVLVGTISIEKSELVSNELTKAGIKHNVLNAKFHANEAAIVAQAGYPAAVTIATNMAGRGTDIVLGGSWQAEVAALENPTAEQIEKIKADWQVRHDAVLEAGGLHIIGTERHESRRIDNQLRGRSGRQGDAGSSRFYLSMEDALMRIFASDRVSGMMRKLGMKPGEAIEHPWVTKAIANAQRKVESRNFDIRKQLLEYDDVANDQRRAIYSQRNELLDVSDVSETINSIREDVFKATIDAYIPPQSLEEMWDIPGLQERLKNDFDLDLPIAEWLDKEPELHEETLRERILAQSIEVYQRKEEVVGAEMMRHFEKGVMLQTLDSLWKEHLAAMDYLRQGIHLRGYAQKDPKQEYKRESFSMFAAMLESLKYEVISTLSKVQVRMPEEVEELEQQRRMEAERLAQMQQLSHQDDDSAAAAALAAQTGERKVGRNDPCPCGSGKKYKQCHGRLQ
Sequence of Sialic acid-binding Ig-like lectin 9 (Homo sapiens) (Q9Y336 whole entry): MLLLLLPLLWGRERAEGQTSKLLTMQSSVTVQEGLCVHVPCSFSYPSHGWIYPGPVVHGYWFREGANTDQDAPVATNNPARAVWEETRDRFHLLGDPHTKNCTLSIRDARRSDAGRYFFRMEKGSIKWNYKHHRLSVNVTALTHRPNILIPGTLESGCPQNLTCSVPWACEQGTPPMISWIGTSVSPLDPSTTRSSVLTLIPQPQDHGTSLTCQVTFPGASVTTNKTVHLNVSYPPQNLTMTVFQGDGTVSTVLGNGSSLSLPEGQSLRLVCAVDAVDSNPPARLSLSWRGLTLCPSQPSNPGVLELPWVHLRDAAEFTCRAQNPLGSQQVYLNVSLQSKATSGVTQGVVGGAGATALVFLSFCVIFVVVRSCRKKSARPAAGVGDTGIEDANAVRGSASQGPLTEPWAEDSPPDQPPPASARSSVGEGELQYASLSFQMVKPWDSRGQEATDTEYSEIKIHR

Row | SMILES | Percent Effect [1] | Percent Effect [2] | Percent Effect [3] | Percent Effect [4] | Percent Effect (Trypanosoma cruzi) | Percent Effect [5] | Percent Effect [6] | Percent Effect (Homo sapiens) | Percent Effect [7] | Percent Effect [8] | Percent Effect [9]
1 | CSCC(CCO)NC(=O)Nc1cccc(Br)c1 (configuration not stated) | -3.42% | 2.74% | 8.84% | -3.56% | -3.53% | 3.18% | 17.2% | 6.61% | 0% | 2.5% | -2.08%
2 | O=C(NCc1ccccc1)N1CCC2(CC(=O)N(c3ccsc3)C2)C1 (configuration not stated) | -1.66% | 0% | 3.29% | 0.825% | 0.977% | 0.417% | 2.45% | -9.22% | 85.2% | 6.1% | -1.83%
3 | CC(COc1ccccc1)NCc1nc(-c2cccnc2)no1 (configuration not stated) | -2.6% | 6.94% | -4.69% | 0.164% | 1.85% | 3.09% | 6.14% | 5.92% | 3.16% | 10.3% | -2.08%
4 | Cc1ccsc1[C@@H]1CCN(C(=O)c2cc3ccccc3[nH]2)C[C@H]1O | -2.04% | -1.39% | 0.967% | -5.71% | -6.51% | -0.442% | 15.3% | 12.8% | -3.16% | -2.56% | 2.93%
5 | O=C(CC1CCCO1)NCc1ccccc1Cn1cncn1 (configuration not stated) | -2.25% | 15.8% | -5.58% | -5.97% | -7.75% | 4.32% | 9.39% | 3.32% | 4.43% | 23.5% | -2.47%
6 | Cc1nc(C)n(CC2CCCN(Cc3nc(C4CC4)no3)C2)n1 (configuration not stated) | -2.19% | 21.6% | -9.55% | 4.88% | 3.11% | -4.41% | 12.8% | 2.75% | 8.37% | 23.5% | -12.5%
7 | Cc1cccc(CN2CCc3ncnc(C)c3CC2)n1 | 1.12% | 8.22% | 5.73% | 7.82% | -5.75% | -0.798% | 13.4% | 4.7% | -1.04% | 8.64% | -4.79%
8 | O=C(CSc1nc2c(cnn2CCO)c(=O)[nH]1)N1CCCCCC1 | 1.99% | 8.22% | -8.26% | 4.22% | -3.33% | 3.18% | 11.4% | 14.3% | 4.3% | 10% | -2.48%
9 | CS(=O)(=O)N[C@@H]1CCO[C@]2(CCN(C(=O)C3=CCCC3)C2)C1 | -2.88% | 13.5% | 3.79% | -4.46% | -2.25% | 14.3% | 23.2% | -15.3% | 5.41% | 12.8% | -3.57%
10 | Cc1ccc(C)c(C(NC(=O)C(C)(C)C)c2cccnc2)c1 (configuration not stated) | -1.95% | 13% | 3.34% | -1.13% | 4.63% | -0.645% | 14.3% | 21.8% | 4.23% | 6.41% | -10.2%
11 | COc1c(CNCc2ccc(C(=O)N(C)C)cc2)c(C)nn1C | -4.19% | 1.27% | 7.36% | -0.0396% | 2.97% | 1.07% | 8.23% | 27.1% | 3.12% | 7.59% | -4.86%
12 | CCN(CCn1cccn1)Cc1nc(-c2ccccc2F)oc1C | -1.08% | -6.94% | -5.26% | -5.94% | -0.68% | -0.883% | 5.61% | 7.62% | 1.05% | 0% | 2.51%
13 | Cn1cnnc1S(=O)(=O)C1CCN(S(=O)(=O)c2c(Cl)cccc2Cl)CC1 | -1.95% | 0% | 5.5% | -4.3% | -1.76% | -2.27% | 4.97% | 6.49% | 0% | 0% | 0.0853%
14 | NC(=O)C1CCN(C(=O)c2ccn(-c3ccc(F)cc3)n2)C1 (configuration not stated) | -2.82% | 5.41% | 0.129% | -2.22% | -6.96% | 4.25% | 5.39% | 6.15% | 4.95% | 11% | 1.99%
15 | COCCOCC(=O)Nc1ccc(Br)cc1F | -4.21% | 10.5% | -1.83% | 4.08% | 3.8% | -5.92% | 1.63% | 9.23% | 1.06% | 7.79% | -2.27%
16 | CCCc1nc(N2Cc3cnn(Cc4ccc(F)cc4)c3C2)no1 | -3.65% | 5.33% | 7.03% | 2.42% | -2.04% | 2.6% | 14.1% | 19.7% | 4.92% | 11.1% | -7.25%
17 | Cc1cc(C(=O)N2CCCC(n3cncn3)C2)c(C)n1C1CC1 (configuration not stated) | -2.41% | -3.8% | 2.66% | 1.98% | 1.54% | 2.37% | -1.54% | -3.71% | 2.08% | 2.53% | 11.1%
18 | CC(=O)Nc1ncc(S(=O)(=O)Nc2ccc(F)cc2)s1 | -4.49% | 17.3% | -9.36% | -7.58% | 2.36% | -0.88% | 12.2% | 20.4% | 3.17% | 10.3% | -10.6%
19 | Cn1cnnc1C1CCCN(C(=O)NCc2cc[nH]n2)C1 (configuration not stated) | -1.36% | 18.4% | -12.9% | -7.02% | 4.01% | -2.16% | 9.05% | 4.39% | 6.4% | 18.5% | -8.86%
20 | Cc1c(C(=O)NCC(C)C)nnn1-c1cccc2c1CCN(C)C2 | -4.34% | 2.63% | 0.913% | 2.87% | -0.682% | -2.37% | 11.2% | 18.4% | 5.32% | 15.6% | -0.534%
21 | Cc1cnn(CC2CCCN2C(=O)c2cccc(-n3cnnn3)c2)c1 (configuration not stated) | -0.0058% | 2.53% | 6.56% | 4.88% | -1.79% | 6.08% | -0.573% | 13.2% | 2.46% | 1.27% | -1.78%
22 | CC(C)CN1CCC(c2nc3c([nH]2)CC(C)(C)CNC3=O)C1 (configuration not stated) | 3.37% | 8.11% | -3.98% | 5.96% | 3.67% | 16.2% | 10.5% | 19.8% | 5.82% | 19.5% | -2.21%
